In paper PMC7862700, “An all-to-all approach to the identification of sequence-specific readers for epigenetic DNA modifications on cytosine”:

Key:
Test in all cases: DAPPL (digital affinity profiling via proximity ligation, sequencing); 10 mM Tris-HCl pH 7.5, 50 mM NaCl, 1 mM DTT, 4% glycerol, room temperature, 30 min; GST-TFs on glutathione beads, 16-mer random dsDNA library, 0.1% formaldehyde crosslink after washing; high values mean tight binding
Conditions in all cases: protein: recombinant; tags: N-terminal GST; dsDNA, one strand shown
[1] = molecular target: T1, FLI1 (Homo sapiens, UniProt Q01543 1-452)
T1 sequence: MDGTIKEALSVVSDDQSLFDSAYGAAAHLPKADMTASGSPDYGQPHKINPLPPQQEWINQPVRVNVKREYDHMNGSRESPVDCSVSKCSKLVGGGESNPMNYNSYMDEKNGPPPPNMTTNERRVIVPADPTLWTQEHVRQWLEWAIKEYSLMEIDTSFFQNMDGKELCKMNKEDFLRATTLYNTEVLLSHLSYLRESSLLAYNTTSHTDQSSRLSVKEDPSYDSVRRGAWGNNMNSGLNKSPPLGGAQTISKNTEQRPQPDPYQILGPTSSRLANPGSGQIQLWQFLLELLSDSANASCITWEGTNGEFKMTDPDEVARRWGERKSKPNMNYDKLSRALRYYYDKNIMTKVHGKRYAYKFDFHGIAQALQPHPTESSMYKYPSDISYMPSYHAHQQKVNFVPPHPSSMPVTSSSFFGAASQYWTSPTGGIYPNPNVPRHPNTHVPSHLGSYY
Procedure, shortened: (§1)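 Binding signal is each hexamer's read frequency for a factor divided by its frequency in the tag-only sample. The factors were GST-fused human transcription factors from yeast, captured on glutathione beads, DNA-barcoded and pooled with that sample. Pools were incubated with 200 nmole of a random double-stranded 16-mer DNA library in Tris/NaCl/DTT/glycerol buffer at room temperature for 30 min, then washed, crosslinked with 0.1% formaldehyde, proximity-ligated with BsaI/T4 ligase (1 h, 37 °C), PCR-amplified and sequenced on an Illumina NextSeq500.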

[2] = molecular target: T2, ELK1 (Homo sapiens, UniProt P19419 1-428)
T2 sequence: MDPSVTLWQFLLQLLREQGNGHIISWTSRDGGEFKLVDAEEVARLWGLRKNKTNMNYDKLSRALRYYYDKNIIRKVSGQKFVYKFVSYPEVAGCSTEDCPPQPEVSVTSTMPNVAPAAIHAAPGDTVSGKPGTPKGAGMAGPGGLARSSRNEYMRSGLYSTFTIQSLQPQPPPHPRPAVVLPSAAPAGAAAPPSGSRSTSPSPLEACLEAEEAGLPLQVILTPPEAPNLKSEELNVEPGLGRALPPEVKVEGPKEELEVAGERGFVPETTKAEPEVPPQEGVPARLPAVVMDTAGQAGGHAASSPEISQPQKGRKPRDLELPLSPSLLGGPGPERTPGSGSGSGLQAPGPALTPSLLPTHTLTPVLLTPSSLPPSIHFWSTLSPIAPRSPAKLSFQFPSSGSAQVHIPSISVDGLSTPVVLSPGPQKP
Procedure, shortened: as §1

[3] = molecular target: T3, GABPA (Homo sapiens, UniProt Q06546 1-454)
T3 sequence: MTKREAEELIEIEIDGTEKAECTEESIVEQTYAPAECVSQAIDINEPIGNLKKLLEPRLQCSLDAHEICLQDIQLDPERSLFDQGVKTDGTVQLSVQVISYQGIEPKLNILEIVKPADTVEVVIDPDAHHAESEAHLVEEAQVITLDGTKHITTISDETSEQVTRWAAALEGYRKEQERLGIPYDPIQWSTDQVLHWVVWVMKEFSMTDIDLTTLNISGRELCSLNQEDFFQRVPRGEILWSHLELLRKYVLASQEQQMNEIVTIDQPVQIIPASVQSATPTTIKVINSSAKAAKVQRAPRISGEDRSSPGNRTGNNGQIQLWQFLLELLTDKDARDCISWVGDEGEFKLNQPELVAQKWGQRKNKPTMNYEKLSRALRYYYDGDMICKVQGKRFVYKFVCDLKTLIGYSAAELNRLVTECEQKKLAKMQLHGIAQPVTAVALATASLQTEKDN
Procedure, shortened: as §1

[4] = molecular target: T4, ERG (Homo sapiens, UniProt P11308 1-479)
T4 sequence: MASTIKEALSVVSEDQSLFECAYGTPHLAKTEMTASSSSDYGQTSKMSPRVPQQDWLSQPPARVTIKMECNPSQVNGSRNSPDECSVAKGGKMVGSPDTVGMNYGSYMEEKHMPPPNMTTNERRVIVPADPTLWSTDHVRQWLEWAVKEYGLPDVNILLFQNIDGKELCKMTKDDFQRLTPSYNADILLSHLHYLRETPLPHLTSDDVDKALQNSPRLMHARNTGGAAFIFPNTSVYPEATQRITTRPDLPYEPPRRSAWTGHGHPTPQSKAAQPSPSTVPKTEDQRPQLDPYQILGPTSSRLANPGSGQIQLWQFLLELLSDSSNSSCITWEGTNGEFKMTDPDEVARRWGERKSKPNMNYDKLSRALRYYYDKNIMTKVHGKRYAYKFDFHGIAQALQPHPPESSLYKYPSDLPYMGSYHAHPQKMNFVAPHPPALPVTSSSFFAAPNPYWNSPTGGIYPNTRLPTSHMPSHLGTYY
Procedure, shortened: as §1

[5] = molecular target: ELF1 (Homo sapiens, UniProt P32519 1-619)
ELF1, sequence (P32519 whole entry): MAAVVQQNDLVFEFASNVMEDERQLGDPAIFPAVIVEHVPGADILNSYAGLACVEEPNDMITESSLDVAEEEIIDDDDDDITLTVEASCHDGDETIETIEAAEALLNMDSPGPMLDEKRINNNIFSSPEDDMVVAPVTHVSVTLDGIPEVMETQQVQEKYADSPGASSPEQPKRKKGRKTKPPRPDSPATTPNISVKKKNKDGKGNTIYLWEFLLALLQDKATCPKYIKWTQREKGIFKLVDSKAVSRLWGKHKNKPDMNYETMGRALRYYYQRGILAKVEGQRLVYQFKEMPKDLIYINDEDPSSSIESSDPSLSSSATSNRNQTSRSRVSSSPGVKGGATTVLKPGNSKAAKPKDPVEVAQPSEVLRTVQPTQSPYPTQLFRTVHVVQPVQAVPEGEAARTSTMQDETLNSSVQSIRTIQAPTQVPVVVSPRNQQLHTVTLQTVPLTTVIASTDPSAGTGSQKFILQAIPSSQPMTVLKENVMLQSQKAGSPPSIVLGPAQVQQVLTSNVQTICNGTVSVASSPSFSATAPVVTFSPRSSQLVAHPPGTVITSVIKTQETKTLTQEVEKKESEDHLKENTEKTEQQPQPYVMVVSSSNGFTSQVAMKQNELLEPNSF
Procedure, shortened: as §1

[6] = molecular target: T5, EHF (Homo sapiens, UniProt Q9NZC4 1-300)
T5 sequence: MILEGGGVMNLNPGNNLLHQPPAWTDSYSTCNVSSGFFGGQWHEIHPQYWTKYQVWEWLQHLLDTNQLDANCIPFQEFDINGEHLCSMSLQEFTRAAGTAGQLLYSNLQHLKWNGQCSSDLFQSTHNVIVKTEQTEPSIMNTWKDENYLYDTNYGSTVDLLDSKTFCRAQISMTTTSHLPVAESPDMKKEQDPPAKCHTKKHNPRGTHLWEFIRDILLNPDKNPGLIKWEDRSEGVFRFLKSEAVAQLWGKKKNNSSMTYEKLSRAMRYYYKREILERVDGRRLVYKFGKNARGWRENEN
Procedure, shortened: as §1

[7] = molecular target: SPI1 (Homo sapiens, UniProt P17947 1-270)
Procedure, shortened: as §1

[8] = molecular target: SPIB (Homo sapiens, UniProt Q01892 1-262)
SPIB, sequence (Q01892 whole entry): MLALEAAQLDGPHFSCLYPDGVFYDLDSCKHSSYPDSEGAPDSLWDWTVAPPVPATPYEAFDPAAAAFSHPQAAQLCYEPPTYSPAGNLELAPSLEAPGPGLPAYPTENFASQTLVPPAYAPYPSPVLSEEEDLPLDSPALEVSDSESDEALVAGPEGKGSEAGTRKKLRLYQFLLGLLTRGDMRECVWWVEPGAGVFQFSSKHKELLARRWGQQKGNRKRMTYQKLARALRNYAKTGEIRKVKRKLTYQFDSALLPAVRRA
Procedure, shortened: as §1

[9] = molecular target: T6, ELK3 (Homo sapiens, UniProt P41970 1-407)
T6 sequence: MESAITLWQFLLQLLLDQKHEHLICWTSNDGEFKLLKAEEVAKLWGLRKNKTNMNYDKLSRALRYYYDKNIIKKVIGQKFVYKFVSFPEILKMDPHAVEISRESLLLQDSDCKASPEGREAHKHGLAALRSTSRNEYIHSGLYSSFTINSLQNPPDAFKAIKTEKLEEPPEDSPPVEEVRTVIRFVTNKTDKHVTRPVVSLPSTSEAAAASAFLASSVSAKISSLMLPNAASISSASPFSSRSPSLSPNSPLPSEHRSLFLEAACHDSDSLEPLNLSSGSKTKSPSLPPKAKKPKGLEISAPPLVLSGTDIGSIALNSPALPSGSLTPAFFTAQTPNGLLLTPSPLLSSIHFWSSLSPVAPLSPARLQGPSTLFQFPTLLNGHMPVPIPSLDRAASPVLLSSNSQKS
Procedure, shortened: as §1

For TTGCTA, the binding signal [1] was 1.38 fold enrichment (6-mer frequency, TF over GST control), the binding signal [2] was 1.27 fold enrichment (6-mer frequency, TF over GST control) and the binding signal [3] was 1.27 fold enrichment (6-mer frequency, TF over GST control). The binding signal [4] was 1.26 fold enrichment (6-mer frequency, TF over GST control), the binding signal [5] was 1.3 fold enrichment (6-mer frequency, TF over GST control) and the binding signal [6] was 1.33 fold enrichment (6-mer frequency, TF over GST control). For the same sequence, the binding signal [7] was 1.31 fold enrichment (6-mer frequency, TF over GST control), the binding signal [8] was 1.37 fold enrichment (6-mer frequency, TF over GST control) and the binding signal [9] was 1.33 fold enrichment (6-mer frequency, TF over GST control).
